{"source": "PubChem BioAssay AID894", "about": "(National Center for Advancing Translational Sciences (NCATS), 2007)", "note": "Among all 150,000 compounds or so, about 6,500 (4.3%) were called active. Not shown: some 12% with an inconclusive outcome. The entries come from a sample that favours actives as a whole. A number with no mark means an inactive call. Calls come from the whole dose curve; as a rule, active = well fitted inhibition curve with a large enough effect (not every such curve was filed as active); inconclusive = small, poorly fitted or top-dose-only effect, or another doubt; inactive = no such curve, though single readings can be large or run the other way. % is set by controls: 0 for no effect and ±100 for the full control effect; potency is the fitted concentration of half-maximal effect."}
{"molecular_target": "15-hydroxyprostaglandin dehydrogenase [NAD(+)] (Homo sapiens) (UniProt P15428)", "sequence (P15428 whole entry, looked up)": "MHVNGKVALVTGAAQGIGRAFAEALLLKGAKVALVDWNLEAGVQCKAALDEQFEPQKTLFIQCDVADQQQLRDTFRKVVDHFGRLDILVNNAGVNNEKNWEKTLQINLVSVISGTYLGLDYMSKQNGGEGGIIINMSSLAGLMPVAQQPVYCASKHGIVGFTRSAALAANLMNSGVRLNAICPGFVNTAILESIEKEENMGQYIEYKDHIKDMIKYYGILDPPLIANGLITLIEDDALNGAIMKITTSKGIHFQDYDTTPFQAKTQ", "assay": "qHTS Assay for Inhibitors of HPGD (15-Hydroxyprostaglandin Dehydrogenase)", "settings": "purified HPGD, NADH fluorescence kinetic, PGE2 substrate; activity change, negative = inhibition: active compounds read low", "method_in_brief": "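20 nM HPGD preincubated 15 min at room temperature with compound in 50 mM Tris-HCl pH 8, 0.01% Tween 20. Started with 1 mM NAD+ and 30 uM prostaglandin E2; NADH fluorescence (360/450 nm) read 5 times over 30-s intervals, last minus first.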", "units": {"activity change, negative = inhibition": "%"}}
{"compound": "COc1ccc(C)cc1NC(=O)C(OC(=O)c1cccc(S(=O)(=O)N(C)c2ccccc2)c1)c1ccccc1", "note": "(stereo not given)", "activity change, negative = inhibition": -17.6}
{"compound": "COc1ccc(/C=C2\\NC(=O)[C@@H]3Cc4ccccc4CN3C2=O)cc1", "activity change, negative = inhibition": -5.55}
{"compound": "N#Cc1ccsc1NC(=O)CN1CCCCC1", "activity change, negative = inhibition": -11.5}
{"compound": "Cc1onc(-c2c(Cl)cccc2Cl)c1C(=O)c1c[nH]c(C(=O)NC2CC2)c1", "activity change, negative = inhibition": -1.05}
{"compound": "CCOC(=O)c1c(C)[nH]c(C(=O)NCc2ccccc2OC)c1C", "activity change, negative = inhibition": -7.72}
{"compound": "Cc1ccc(NC(=S)NC(=O)/C=C/c2ccc(Cl)cc2)cc1", "activity change, negative = inhibition": -18.9}
{"compound": "CCOC(=O)c1csc(NC(=O)Nc2cccc(OC)c2)n1", "activity change, negative = inhibition": -6.02}
{"compound": "COc1ccc(CN(C(=O)CSc2nnc(-c3ccc(OC)c(OC)c3)o2)c2ccc(F)cc2)cc1", "Potency": "14.1 µM (active)"}
{"compound": "CCOC(=O)c1nnn(-c2nonc2OC)c1-c1ccccc1", "Potency": "8.91 µM (active)"}
{"compound": "CCCSc1nc2c(c(=O)n(C)c(=O)n2C)n1Cc1ccc(C)cc1", "activity change, negative = inhibition": -7.96}
{"compound": "CCC(C)NC(=O)c1cc(Cl)ccc1OC", "note": "(stereo not given)", "activity change, negative = inhibition": -11.4}
{"compound": "COC(=O)N1C(/C=C/C=C/c2ccc(OC)cc2)=Cc2ccccc2C1CC(C)=O", "note": "(stereo not given)", "activity change, negative = inhibition": -15}
{"compound": "COc1ccc(-c2nc(CS(=O)CC(=O)N3CCc4ccccc4C3)c(C)o2)cc1", "note": "(stereo not given)", "activity change, negative = inhibition": -23.2}
{"compound": "O=C(Oc1ccc([N+](=O)[O-])cc1)c1ccc(Cl)c(S(=O)(=O)N2CCCCC2)c1", "activity change, negative = inhibition": -21.8}
{"compound": "COc1ccc(Nc2cc(C)nc(-n3nc(C)cc3C)n2)cc1", "activity change, negative = inhibition": -0.842}
{"compound": "CCc1cccc(C)c1NC(=O)CSc1nnc(-c2ccco2)n1N", "activity change, negative = inhibition": -10.6}
{"compound": "O=C(Nc1ccccc1)c1cc2ccccc2[nH]1", "activity change, negative = inhibition": -6.75}
{"compound": "CN(C)/N=C/c1cc(Cl)cc([N+](=O)[O-])c1O", "activity change, negative = inhibition": -18.9}
{"compound": "CC1CCN(C(=O)c2cc3nc(C4CC4)cc(C(F)(F)F)n3n2)CC1", "Potency": "1.26 µM (active)"}
{"compound": "Cc1ccc(NC(=O)CCC(=O)N/N=C/c2ccco2)c(C)c1", "activity change, negative = inhibition": -2.23}
{"compound": "c1ccc2[nH]c(-c3nc4ccccc4[nH]3)nc2c1", "activity change, negative = inhibition": -25.9}
{"compound": "Cc1ccc(NC(=O)CSCC(=O)NC2CCCCC2)cc1", "Potency": "15.8 µM (active)"}
{"compound": "O=C(NNC(=S)Nc1ccc(Br)cc1Cl)c1ccco1", "activity change, negative = inhibition": -15.2}
{"compound": "c1ccc2sc(SCCSc3nc4ccccc4s3)nc2c1", "activity change, negative = inhibition": 0.386}
{"compound": "O=C(OCC#CCSc1nnc(-c2ccncc2)o1)c1sc2ccccc2c1Cl", "Potency": "20 µM (active)"}
{"compound": "S=C(NCCc1ccccc1)NCc1ccccc1Cl", "activity change, negative = inhibition": -18.9}
{"compound": "CCO/N=C(/C)c1c(O)cc(-c2ccccc2)n(-c2ccccc2)c1=O", "activity change, negative = inhibition": -9.45}
{"compound": "COc1ccc(CC(=O)N/N=C(\\C)c2ccccn2)cc1", "activity change, negative = inhibition": -4.24}
{"compound": "Cc1cc(NC(=O)COC(=O)COc2ccc(Cl)cc2C)c([N+](=O)[O-])cc1C", "activity change, negative = inhibition": -9.4}
{"compound": "Cn1cc(/C=C/c2nc3ccccc3c(=O)n2-c2cccc([N+](=O)[O-])c2)c2ccccc21", "activity change, negative = inhibition": -11.6}
{"compound": "CCOC(=O)C1Sc2[nH]c(=O)sc2C(c2ccc(Cl)cc2)C1C(=O)OCC", "note": "(stereo not given)", "Potency": "3.98 µM (active)"}
{"compound": "Cc1c(Cl)cccc1NC(=O)CC1SC(=NCC2CCCO2)NC1=O", "note": "(stereo not given)", "activity change, negative = inhibition": -12.3}
{"compound": "CCCCOC(=O)Cn1c(=N)n(CCN(CC)CC)c2ccccc21", "activity change, negative = inhibition": -7.8}
{"compound": "COc1cccc(C(=O)Nc2cc3c(cc2Br)OCCCO3)c1", "activity change, negative = inhibition": -9.03}
{"compound": "Cc1ccc(-c2csc(-c3c[nH]c4ccccc34)n2)cc1", "activity change, negative = inhibition": -7.14}
{"compound": "COCCCNC(=S)NC(=O)c1ccccc1", "activity change, negative = inhibition": -5.04}
{"compound": "COc1cc(NS(=O)(=O)c2ccccc2)ccc1-n1nc(C)cc1C", "activity change, negative = inhibition": -3.88}
{"compound": "Cc1ccc(C)c(NC(CC(=O)c2ccccc2)C(=O)OCC(=O)c2cccs2)c1", "note": "(stereo not given)", "activity change, negative = inhibition": -4.17}
{"compound": "CCOC(=O)CNC(=O)CSc1nc2cccnc2n1CC", "activity change, negative = inhibition": -17.6}
{"compound": "CSc1ccc(CCNC(=O)C2CCN(c3nnc(-n4cccc4)s3)CC2)cc1", "activity change, negative = inhibition": 2.14}
{"compound": "COc1cc(CC(=O)NCc2cccs2)cc(OC)c1OC", "activity change, negative = inhibition": -17}
{"compound": "CCOc1ccc(NC(=O)CCC(=O)n2nc(C)cc2C)cc1", "activity change, negative = inhibition": -8.1}
{"compound": "COC(=O)c1ccc(NC(=O)CSc2nnc(CNc3ccc(OC)cc3)n2C)cc1", "activity change, negative = inhibition": -6.05}
{"compound": "c1coc(-c2nc3nc4ccccc4n3nc2-c2ccco2)c1", "activity change, negative = inhibition": -14.3}
{"compound": "O=C(CSC1CC(=O)N(CCc2ccccc2)C1=O)Nc1ccc(Cl)cc1", "note": "(stereo not given)", "activity change, negative = inhibition": -11.7}
{"compound": "Cc1ccc(N(Cc2cc3ccccc3[nH]c2=O)C(=O)c2cccs2)cc1", "activity change, negative = inhibition": -11}
{"compound": "CCCCCCn1c(SCC(=O)c2ccccc2)nc2c1c(=O)[nH]c(=O)n2C", "activity change, negative = inhibition": -21.9}
{"compound": "O=C(CSCc1ccc(Cl)cc1)N1CCCCC1", "Potency": "15.8 µM (active)"}
{"compound": "CC(C)C1=CC2=CC[C@H]3[C@](C)(C(=O)O)CCC[C@]3(C)C2CC1", "note": "(stereo not given in full)", "activity change, negative = inhibition": -6.95}
{"compound": "Brc1cccc(-c2nnc3n2CCC3)c1", "activity change, negative = inhibition": -11.6}
{"compound": "Cc1ccc(C(=O)N2CCCCCC2)cc1Br", "Potency": "5.01 µM (active)"}
{"compound": "O=C1c2ccccc2S(=O)(=O)N1CC(O)Cn1c2ccccc2c2ccccc21", "note": "(stereo not given)", "Potency": "8.91 µM (active)"}
{"compound": "Cc1ccc2nc(SCc3nnc(-c4ccccc4[N+](=O)[O-])o3)c(C#N)cc2c1", "Potency": "1 µM (active)"}
{"compound": "COc1ccc(C(=O)O/N=C(\\N)Cc2ccc(Cl)cc2Cl)cc1OC", "activity change, negative = inhibition": -15.7}
{"compound": "CC(=O)NS(=O)(=O)c1ccc(NC(=O)C2C3C=CC(C3)C2C(=O)O)cc1", "note": "(stereo not given)", "activity change, negative = inhibition": -3.59}
{"compound": "O=C1CCC[C@@H]2CC(N3CCCCC3)C[C@@H]3CCN1[C@H]23", "note": "(stereo not given in full)", "activity change, negative = inhibition": -1.93}
{"compound": "CCCc1nc(SCC(=O)Nc2ccccc2OC)c2c(=O)n(C)c(=O)n(C)c2n1", "activity change, negative = inhibition": -0.308}
{"compound": "CCCCC1N2CC3([N+](=O)[O-])CN1CC([N+](=O)[O-])(C2)C3(C)C", "note": "(stereo not given)", "activity change, negative = inhibition": -8.6}
{"compound": "CCCCC(=O)Nc1ccc(C(=O)Nc2cc(C(F)(F)F)ccc2Cl)cc1", "activity change, negative = inhibition": -6.97}
{"compound": "COC(=O)c1ccc(NCC(=O)c2ccccc2)cc1", "Potency": "17.8 µM (active)"}
